40 compounds from PubChem BioAssay (Tox21) can be followed below.

Where “and” joins values, the source holds several entries; their conditions need not be identical. Equal entries are not always repeated. Some structures have more than one record in an assay (separate samples or runs), and their calls can disagree. Calls of active or inactive are those of the source. A call without a number means that no potency is given here. Calls come from the whole dose curve.
Potency is the fitted concentration of half-maximal effect.

In the assay the target is Estrogen receptor (Homo sapiens) (UniProt P03372). Put plainly: qHTS assay to identify small molecule agonists of the estrogen receptor alpha (ER-alpha) signaling pathway in the presence of an antagonist (AID 1259383). Note: nearly all actives have a fitted effect of over 15% in size. The settings on record: VM7Luc4E2 cells, ERE-luciferase, +ICI-182,780, 22 h; series mostly up to 92.4 µM. The text has this: National Center for Advancing Translational Sciences [NCATS] NIH Chemical Genomics Center [NCGC] U.S. Environmental Protection Agency [EPA] National Institutes of Environmental Health Sciences [NIEHS] National Toxicology Program [NTP] Assay overview: Estrogen receptor (ER), a member of nuclear hormone receptor plays an important role in development, metabolic homeostasis and reproduction. Two subtypes of ER, ER-alpha and ER-beta, have similar expression patterns with some uniqueness in both types. Endocrine disrupting chemicals (EDCs) and their interactions with steroid hormone receptors like ER causes disruption of normal endocrine function. Therefore, it is important to understand the effect of environmental chemicals in ER signaling pathway. For identifying ER agonists, VM7Luc4E2 cell line has been used in the current assay. VM7Luc4E2 cell line (provided by Denison MS, University of California) endogenously expresses full-length ER-alpha and is stably transfected with a plasmid containing four estrogen responsive elements (ERE) upstream of a luciferase reporter gene. This current screening for measuring luciferase reporter gene activity using VM7Luc4E2 cells against Tox21 10K library collection is a confirmation study on agonist mode screening in presence of ER-antagonist (ICI-182,780) at 10.0nM final concentration.
Sequence of Estrogen receptor (Homo sapiens) (P03372 whole entry, looked up): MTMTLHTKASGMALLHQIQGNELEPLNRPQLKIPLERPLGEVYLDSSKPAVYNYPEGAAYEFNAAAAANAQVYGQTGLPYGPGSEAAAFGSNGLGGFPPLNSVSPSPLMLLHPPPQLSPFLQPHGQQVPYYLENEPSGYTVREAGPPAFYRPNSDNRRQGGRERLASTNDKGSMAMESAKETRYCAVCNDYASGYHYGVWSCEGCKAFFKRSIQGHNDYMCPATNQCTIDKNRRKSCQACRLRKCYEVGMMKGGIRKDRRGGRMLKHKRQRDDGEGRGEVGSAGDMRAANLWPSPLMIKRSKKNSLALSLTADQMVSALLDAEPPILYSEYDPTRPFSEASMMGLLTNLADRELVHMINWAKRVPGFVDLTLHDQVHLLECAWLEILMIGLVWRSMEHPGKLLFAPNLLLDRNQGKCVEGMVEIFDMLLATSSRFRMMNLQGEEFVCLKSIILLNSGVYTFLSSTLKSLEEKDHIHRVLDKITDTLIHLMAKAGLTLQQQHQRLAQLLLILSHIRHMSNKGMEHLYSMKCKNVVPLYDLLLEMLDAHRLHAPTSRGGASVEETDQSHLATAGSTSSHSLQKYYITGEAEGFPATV
Assay Protocol Summary: VM7Luc4E2 cells were cultured in phenol red free assay medium containing 10% charcoal stripped FBS for 5 days prior to the assay. The cells were dispensed at 4,000 cells in 4uL of assay medium per well into white wall/solid-bottom 1536-well plates (Corning Life Sciences, Corning, NY) using a Multidrop Combi (Thermo Fisher Scientific Inc., Waltham, MA) dispenser. After the assay plates were incubated at 37C and 5% CO2 for 24hr, 1uL of 10.0nM (final concentration) ICI-182,780 or assay buffer was added using two separate tips of Flying Reagent Dispenser (FRD, Aurora Discovery, San Diego, CA). Then 23nL of compounds dissolved in DMSO at 15 concentrations and positive controls or DMSO only was transferred to the assay plates by a Pintool station (Wako, San Diego, CA). The assay plates were incubated at 37C and 5% CO2 for 22hr. For luciferase read, 4uL/well ONE-Glo reagent (Promega Corporation, Madison, WI) was added to each well using FRD and after 30min incubation at room temperature, luminescence signal was measured on ViewLux plate reader (PerkinElmer, Shelton, CT).
With `CC(CCl)OP(=O)(OC(C)CCl)OC(C)CCl` (stereo not given), the Potency entry is “inactive”.

On to `CN(C)c1ccc(O)c2c1C[C@H]1C[C@H]3[C@H](N(C)C)C(=O)C(C(N)=O)=C(O)[C@@]3(O)C(=O)C1=C2O`, for which the Potency entry is “inactive and 2.66 µM (active)”.

Turning to `C=C(C)C(=O)OCC(C)C`, the Potency result is “inactive”.

With `COc1ccc(N)c(C)c1`, the Potency entry was “inactive”.

Regarding `CCNc1cccc(C)c1`, the Potency result was “inactive”.

Take `CCCCCCO`: the Potency entry was “inactive”.

With `c1ccc2c(c1)Cc1ccccc1-2`, the Potency entry is “inactive”.

For `CCCCCC(=O)O`, the Potency entry was “inactive”.

With `CCCCCCCCCCCCCCCCO`, the Potency entry is “inactive”.

On to `CC(C)CC(C)O` (stereo not given), for which the Potency result was “inactive”.

On to `O=C(O)c1ccccc1C(=O)O`, for which the Potency result was “inactive”.

For the compound `CSc1ccc(Cl)cc1`, the Potency result is “inactive”.

As to `O=c1[nH]cnc2[nH]ncc12`, the Potency entry is “inactive”.

Turning to `CC(=O)c1ccc(O)cc1`, the Potency result is “inactive”.

As to `O=[N+]([O-])c1ccc2nc[nH]c2c1`, the Potency entry was “inactive”.

For the compound `COc1ccc([N+](=O)[O-])cc1N`, the Potency result was “inactive”.

Turning to `CCO[Si](CCC#N)(OCC)OCC`, the Potency result is “inactive”.

Turning to `CC(=O)OCCOC(C)=O`, the Potency entry is “inactive”.

For the compound `CCCCCCCCCCCC(=O)OC`, the Potency result is “inactive”.

As for `Nc1nc(N)nc(-c2ccccc2)n1`, the Potency entry is “inactive”.

Take `CC(=O)CCC=C(C)C`: the Potency result is “inactive”.

In the case of `C=CC(C)CCCC(C)(C)O` (stereo not given), the Potency entry was “inactive”.

As for `O=C(O)c1ccc(S(=O)(=O)N(Cl)Cl)cc1`, the Potency entry is “inactive”.

For `NCCN1CCNCC1`, the Potency result was “inactive”.

As for `CCCCCCCO`, the Potency entry was “inactive”.

Turning to `CC(=O)Oc1ccc(C)cc1`, the Potency entry is “inactive”.

Turning to `CC1(C)NC(=O)NC1=O`, the Potency entry is “inactive”.

`CC(=O)OCc1ccco1`: the Potency result was “inactive”.

Consider `OC1C(O)C(O)C(O)C(O)C1O` (stereo not given), for which the Potency entry is “inactive”.

Consider `CCCCCCCC=O`, for which the Potency entry is “inactive”.

On to `O=C(O)c1ccc(C(=O)O)c(C(=O)O)c1`, for which the Potency result was “inactive”.

Take `CCO[Si](CCCN)(OCC)OCC`: the Potency entry is “inactive”.

Consider `CC1(C)CC(N)CC(C)(CN)C1` (stereo not given), for which the Potency was 13.9 µM (active) and inactive.

As to `OCc1ccccc1`, the Potency entry is “inactive”.

Regarding `CC(C)=CCl`, the Potency entry was “inactive”.

`CC(C)OP(=O)(CP(=O)(OC(C)C)OC(C)C)OC(C)C`: the Potency result was “inactive”.

In the case of `O=C(OCC1CCC2OC2C1)C1CCC2OC2C1` (stereo not given), the Potency entry is “inactive”.

With `Cc1ccc([N+](=O)[O-])cc1S(=O)(=O)O`, the Potency result is “inactive”.

With `Nc1ccc(Cl)c(N)c1`, the Potency entry was “inactive”.

As to `O=C1CCCC1`, the Potency result is “inactive”.
